Source: PubChem BioAssay (National Center for Advancing Translational Sciences (NCATS))
Tau FP inhib = blocks human tau fibril formation measured by polarization | P10636 | K18 P301L tau heparin fibrillization, Alexa594 FP, 6 h | Potency, µM (series often up to 57.7 µM), for inactives: at the highest dose activity, negative = inhibition, actives largely listed as inhibitors | 0.39% of 280,000 active; further: nearly all actives have a fitted effect of over 55% in size
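Human tau K18 […] P301L fragment, 15 uM unlabeled plus 0.24 uM Alexa 594-labeled tau (final), with compound and 20 uM heparin in 100 mM sodium acetate pH 7; 6 hr at 37 C, then Alexa 594 FP read.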
Tau ThT inhib = blocks human tau fibril formation measured by thioflavin T | 2.1% of 270,000 active | P10636 | AID 1460 | recombinant tau K18 P301L, heparin-induced fibrillization, ThT fluorescence | Potency, µM (top dose mostly 57.4 µM), for the others: at the top dose activity, negative = inhibition, hits mostly inhibitors; further: nearly all actives have a fitted effect of over 55% in size
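Recombinant human tau K18 fragment […] carrying P301L, 15 uM unlabeled plus 0.24 uM Alexa 594-labeled, was fibrillized with 20 uM heparin in 100 mM sodium acetate pH 7 for 6 hr at 37 C; 30 uM ThT fluorescence read after 1 hr.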
NPSR antag = antagonists of human neuropeptide S receptor cAMP signaling; Q6W5P4; CHO-NPSR cells, cAMP TR-FRET, antagonist mode; Potency, µM (titrated, usually from 38.3 µM), inactives show at the highest dose activity change, negative = inhibition, hits mostly inhibitors; 1% of 220,000 active; AID 1461; further: nearly all actives have a fitted effect of over 50% in size
Tau fluor counter = counter-screen for tau fibril formation inhibitors; 0.93% of 280,000 active; AID 1463; tau K18 P301L (four-repeat tau fragment) Alexa594 fluorescence, heparin fibrillization; Potency, µM (doses to about 57.7 µM), for the others: at the top dose activity change, negative = decrease; further: nearly all actives have a fitted effect of over 55% in size
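Human K18 P301L tau (15 uM unlabeled plus 0.24 uM Alexa 594-labeled, final) in 100 mM sodium acetate pH 7 was mixed with compound and 20 uM heparin and incubated 6 hr at 37 C.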
ALDH1A1 block = blocks purified human ALDH1A1 activity. P00352. Purified ALDH1A1, NADH fluorescence, propionaldehyde substrate. Potency, µM (titrated, usually from 75.3 µM), for inactives: top-dose activity, negative = inhibition, actives largely listed as inhibitors. 7.3% of 220,000 active. AID 1030; active means well fitted inhibition curve with a large enough effect, not every such curve was filed as active; inconclusive means small, poorly fitted or top-dose-only effect, or another doubt; inactive means no such curve, though single readings can be large or run the other way;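 further: plate controls were no enzyme wells and a reference inhibitor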
Target sequence (P00352 whole entry, looked up): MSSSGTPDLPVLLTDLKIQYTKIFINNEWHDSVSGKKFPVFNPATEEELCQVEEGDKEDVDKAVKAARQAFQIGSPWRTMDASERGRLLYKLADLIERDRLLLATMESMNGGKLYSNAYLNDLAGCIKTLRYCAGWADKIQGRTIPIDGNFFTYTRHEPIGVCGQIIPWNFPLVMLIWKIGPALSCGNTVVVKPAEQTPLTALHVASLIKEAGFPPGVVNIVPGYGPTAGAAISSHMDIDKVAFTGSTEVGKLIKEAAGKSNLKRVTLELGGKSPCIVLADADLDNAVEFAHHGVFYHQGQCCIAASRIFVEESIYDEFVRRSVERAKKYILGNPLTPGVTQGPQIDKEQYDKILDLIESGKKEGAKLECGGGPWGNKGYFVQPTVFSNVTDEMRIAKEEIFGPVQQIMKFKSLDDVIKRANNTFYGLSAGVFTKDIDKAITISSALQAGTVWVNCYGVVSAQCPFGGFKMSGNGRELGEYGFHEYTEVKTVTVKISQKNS
HPGD inh = blocks human HPGD enzyme activity | P15428 | purified HPGD, NADH fluorescence kinetic, PGE2 substrate | Potency, µM, for inactives: at the highest dose activity change, negative = inhibition, hits mostly inhibitors | 4.3% of 150,000 active; active means well fitted inhibition curve with a large enough effect, not every such curve was filed as active; inconclusive means small, poorly fitted or top-dose-only effect, or another doubt; inactive means no such curve, though single readings can be large or run the other way
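20 nM HPGD preincubated 15 min at room temperature with compound in 50 mM Tris-HCl pH 8, 0.01% Tween 20. Started with 1 mM NAD+ and 30 uM prostaglandin E2; NADH fluorescence (360/450 nm) read 5 times over 30-s intervals, last minus first.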
The depositor's hits bear a star; [ ] = dose if it differs, or a comment. Compounds with a hit are over-represented: about 9.5% of the library has one in this group of screens. Unless noted, the call rests on the fitted dose curve; in most records, active means well fitted curve in the direction sought with a large enough effect; inconclusive means small, poorly fitted or top-dose-only effect, or another doubt; inactive means no such curve, though single readings can be large; an effect the other way counts as inactive or inconclusive. Unless noted, on the % scale 0 is the no-effect control and ±100 the full control effect; potency means the concentration at half of the fitted maximal effect.

Results for O=C(O)/C(=C\c1ccc(O)cc1)c1cccc2ccccc12 ?
ALDH1A1 block: 7.2%[13.5 µM]; HPGD inh: 0.9%

How did Nc1ccc(N=Nc2ccc(N)cc2)cc1 do in these assays?
Tau FP inhib: 1.1%; Tau ThT inhib: 11.2µM*; NPSR antag: -13.4%; Tau fluor counter: -20.3%; ALDH1A1 block: -14.8%

How did COc1cccc(NC(=O)Nc2ccc(C(C)(C)C)cc2)c1 do in these assays?
Tau FP inhib: inconclusive; Tau ThT inhib: -9.5%; NPSR antag: -26.2%; Tau fluor counter: 28.2µM*[quencher]; ALDH1A1 block: 1.5%

What do the screens show for `Cc1sc2nc(CSCC(=O)N(CCC#N)c3ccccc3)[nH]c(=O)c2c1C`?
Tau FP inhib: -0.9%; Tau ThT inhib: -12.6%; NPSR antag: -4.4%; Tau fluor counter: -3.4%; ALDH1A1 block: inconclusive

Results for CC(=O)Nc1ccc(S(=O)(=O)Nc2nc3ccccc3nc2N2CCCCCC2)cc1 ?
Tau FP inhib: -15.9%; Tau ThT inhib: -9.7%; NPSR antag: -28.6%[46.1 µM]; Tau fluor counter: inconclusive; ALDH1A1 block: 7.08µM*; HPGD inh: -11.2%

How did O=[N+]([O-])c1cc(S(=O)(=O)Nc2ccccc2)ccc1N1CCN(c2ccc(O)cc2)CC1 do in these assays?
Tau FP inhib: 8.9%; Tau ThT inhib: -5.9%; NPSR antag: -24.2%; Tau fluor counter: -2.3%; ALDH1A1 block: 31.6µM*; HPGD inh: -19.8%

What do the screens show for `COc1ccc(N=C2CCS(=O)(=O)c3sccc32)cc1`?
Tau FP inhib: 7.1%; Tau ThT inhib: inconclusive; NPSR antag: 7.8%; Tau fluor counter: -4.1%; ALDH1A1 block: 10µM*

What do the screens show for `Cc1cc(C)c(S(=O)(=O)Nc2ccc(O)cc2)cc1C`?
Tau FP inhib: 3.9%; Tau ThT inhib: -8.6%; NPSR antag: -12.8%[46.1 µM]; Tau fluor counter: -15.6%; ALDH1A1 block: 14.1µM*; HPGD inh: -3.9%

Results for CC1(C)[C@@H]2CC[C@]1(CC(=O)O)[C@H](Cl)C2 ?
ALDH1A1 block: -3.5%[13.5 µM]; HPGD inh: -14.8%

How did COc1cccc(NC(=O)Nc2ccncc2)c1 do in these assays?
Tau FP inhib: 0.9%; Tau ThT inhib: -6.0%; NPSR antag: -4.1%; Tau fluor counter: -11.4%; ALDH1A1 block: inconclusive

How did COc1cc(NC(=S)N2CCN(CCO)CC2)c(OC)cc1Cl do in these assays?
Tau FP inhib: -1.2%; Tau ThT inhib: -2.7%; NPSR antag: 17.1%; Tau fluor counter: 6.2%; ALDH1A1 block: 5.0%

How did O=C(CSC1=NCCS1)NC(c1ccccc1)c1ccccc1 do in these assays?
Tau FP inhib: inconclusive; Tau ThT inhib: 15.8µM*; NPSR antag: -33.6%; Tau fluor counter: -10.1%; ALDH1A1 block: -2.8%; HPGD inh: -5.7%

Results for CC(=O)Nc1ccc(C(=O)OCC(=O)Nc2ccc(N3CCOCC3)cc2)cc1 ?
Tau FP inhib: -0.8%; Tau ThT inhib: -17.6%; NPSR antag: 2.3%; Tau fluor counter: -11.5%; ALDH1A1 block: 17.8µM*

How did CC1(C(=O)NCc2ccccn2)C=CCN1C(=O)c1ccccc1 (stereo not drawn) do in these assays?
Tau FP inhib: -12.6%; Tau ThT inhib: -12.5%; NPSR antag: 14.8%; Tau fluor counter: -11.4%; ALDH1A1 block: 3.7%; HPGD inh: -9.8%

How did CC(=O)N(c1ccccc1)c1nc(/C=C/C(=O)Nc2c(C)cc(C)cc2C)cs1 do in these assays?
Tau FP inhib: 9.2%; Tau ThT inhib: -7.1%; NPSR antag: 10.8%; Tau fluor counter: -0.8%; ALDH1A1 block: 5.3%; HPGD inh: -6.1%

How did CCOc1ccccc1CNC(=O)CCc1c(C)nn(-c2ccc(N3CCCC3)nn2)c1C do in these assays?
Tau FP inhib: -15.7%; Tau ThT inhib: -6.6%; Tau fluor counter: -12.7%

How did CCOC(=O)N1CCC(NC(=O)C2CCC(CNS(=O)(=O)c3ccc(OC)cc3)CC2)CC1 (stereo not drawn) do in these assays?
Tau FP inhib: -3.2%; Tau ThT inhib: -7.4%; NPSR antag: 10.3%[46.1 µM]; Tau fluor counter: -5.1%; ALDH1A1 block: -8.0%; HPGD inh: -4.4%
